In article PMC11006913 one finds binding signal data, which are given here for twelve sequences.

Common to all, as to experiment: PBM; 200 nM protein, PBS
Settings in all cases: dsDNA, one strand shown

Assay [1] deals with ALX3 (Homo sapiens, UniProt O95076 139-225, N203Q).
Assay [2] has as its target T1, PAX4 (Homo sapiens, UniProt O43316 9-242, F177V).
T1 sequence: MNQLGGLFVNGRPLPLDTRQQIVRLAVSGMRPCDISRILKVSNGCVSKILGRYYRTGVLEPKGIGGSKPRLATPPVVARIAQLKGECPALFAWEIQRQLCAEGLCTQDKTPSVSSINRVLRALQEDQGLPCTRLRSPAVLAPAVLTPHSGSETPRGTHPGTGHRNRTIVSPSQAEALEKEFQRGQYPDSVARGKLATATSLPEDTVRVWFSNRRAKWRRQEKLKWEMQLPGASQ

The target of assay [3] is ALX3 (Homo sapiens, UniProt O95076 139-225, N203S).
Chain of ALX3 (Homo sapiens, UniProt O95076 139-225, N203S) (O95076 139-225 N203S): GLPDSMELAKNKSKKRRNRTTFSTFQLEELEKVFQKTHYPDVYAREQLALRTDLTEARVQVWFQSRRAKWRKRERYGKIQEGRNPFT
In assay [4] the target is T2, PAX4 (Homo sapiens, UniProt O43316 9-242, F177Y).
T2 sequence: T1 sequence with V169Y

Assay [5] addresses ALX3 (Homo sapiens, UniProt O95076 139-225).
Assay [6] addresses T3, NKX2-6 (Homo sapiens, UniProt A6NCS4 118-204).
T3 sequence: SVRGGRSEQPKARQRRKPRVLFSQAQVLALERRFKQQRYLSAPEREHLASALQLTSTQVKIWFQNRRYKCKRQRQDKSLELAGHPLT

Assay [7] deals with PROP1 (Homo sapiens, UniProt O75360 56-141).
Chain of PROP1 (Homo sapiens, UniProt O75360 56-141) (O75360 56-141): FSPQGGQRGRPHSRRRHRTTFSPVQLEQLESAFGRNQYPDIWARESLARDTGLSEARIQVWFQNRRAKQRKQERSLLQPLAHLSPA
Assay [8] addresses PROP1 (Homo sapiens, UniProt O75360 56-141, R99H).
Assay [9] has as its target ALX3 (Homo sapiens, UniProt O95076 139-225, L168Q).
The target in assay [10] is T4, NKX2-6 (Homo sapiens, UniProt A6NCS4 118-204, F151L).
T4 sequence: T3 sequence with F34L

Assay [11] concerns the target ALX3 (Homo sapiens, UniProt O95076 139-225, L168V).
Assay [12] concerns the target PROP1 (Homo sapiens, UniProt O75360 56-141, F88S).
The target in assay [13] is T5, PAX4 (Homo sapiens, UniProt O43316 9-242, R227W).
T5 sequence: T1 sequence with V169F, R219W

Where a chain is given by its changes, count along the chain named.

Chain of ALX3 (Homo sapiens, UniProt O95076 139-225, N203Q) (O95076 139-225 N203Q): as the sequence (O95076 139-225 N203S) above, with S65Q counted along it
Chain of ALX3 (Homo sapiens, UniProt O95076 139-225, L168Q) (O95076 139-225 L168Q): as the sequence (O95076 139-225 N203S) above, with L30Q, S65N counted along it
Chain of ALX3 (Homo sapiens, UniProt O95076 139-225, L168V) (O95076 139-225 L168V): as the sequence (O95076 139-225 N203S) above, with L30V, S65N counted along it
Chain of ALX3 (Homo sapiens, UniProt O95076 139-225) (O95076 139-225): as the sequence (O95076 139-225 N203S) above, with S65N counted along it
Chain of PROP1 (Homo sapiens, UniProt O75360 56-141, F88S) (O75360 56-141 F88S): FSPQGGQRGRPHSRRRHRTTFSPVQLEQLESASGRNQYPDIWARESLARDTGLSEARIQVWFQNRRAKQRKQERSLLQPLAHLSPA
Chain of PROP1 (Homo sapiens, UniProt O75360 56-141, R99H) (O75360 56-141 R99H): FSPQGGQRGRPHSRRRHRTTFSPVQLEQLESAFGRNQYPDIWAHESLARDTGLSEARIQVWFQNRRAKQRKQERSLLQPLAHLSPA

In the case of ATAATATA, the binding signal with ALX3 [1] was 8.66 upbm affinity estimate (log intensity, higher = more binding, comparable within an allelic series); with PAX4 [2], 10.7 upbm affinity estimate (log intensity, higher = more binding, comparable within an allelic series); with ALX3 [3] it was 8.76 upbm affinity estimate (log intensity, higher = more binding, comparable within an allelic series).

Regarding TATACATA, the binding signal with ALX3 [1] was 8.57 upbm affinity estimate (log intensity, higher = more binding, comparable within an allelic series); with PAX4 [2] it was 10.7 upbm affinity estimate (log intensity, higher = more binding, comparable within an allelic series); with PAX4 [4], 10.7 upbm affinity estimate (log intensity, higher = more binding, comparable within an allelic series).

Regarding ATTTACGG, the binding signal with ALX3 [1] was 8.3 upbm affinity estimate (log intensity, higher = more binding, comparable within an allelic series); with ALX3 [5], 10.1 upbm affinity estimate (log intensity, higher = more binding, comparable within an allelic series).

As to CGGCCCAG, the binding signal with ALX3 [1] was 7.75 upbm affinity estimate (log intensity, higher = more binding, comparable within an allelic series); with NKX2-6 [6] it was 8.83 upbm affinity estimate (log intensity, higher = more binding, comparable within an allelic series); with ALX3 [5], 7.72 upbm affinity estimate (log intensity, higher = more binding, comparable within an allelic series); with PROP1 [7], 6.51 upbm affinity estimate (log intensity, higher = more binding, comparable within an allelic series); with PROP1 [8], 6.59 upbm affinity estimate (log intensity, higher = more binding, comparable within an allelic series); in the assay with ALX3 [9] it was 7.67 upbm affinity estimate (log intensity, higher = more binding, comparable within an allelic series). Also, the binding signal with NKX2-6 [10] was 9.1 upbm affinity estimate (log intensity, higher = more binding, comparable within an allelic series); with ALX3 [11], 7.67 upbm affinity estimate (log intensity, higher = more binding, comparable within an allelic series); with PROP1 [12] it was 6.34 upbm affinity estimate (log intensity, higher = more binding, comparable within an allelic series); with ALX3 [3], 7.74 upbm affinity estimate (log intensity, higher = more binding, comparable within an allelic series).

For ACCAGCGG, the binding signal with ALX3 [1] is 7.79 upbm affinity estimate (log intensity, higher = more binding, comparable within an allelic series); with ALX3 [5], 7.56 upbm affinity estimate (log intensity, higher = more binding, comparable within an allelic series); in the assay with ALX3 [9], 7.79 upbm affinity estimate (log intensity, higher = more binding, comparable within an allelic series); with ALX3 [11] it was 7.78 upbm affinity estimate (log intensity, higher = more binding, comparable within an allelic series); with ALX3 [3] it was 7.78 upbm affinity estimate (log intensity, higher = more binding, comparable within an allelic series).

With AGCGGGAC, the binding signal was 7.69 upbm affinity estimate (log intensity, higher = more binding, comparable within an allelic series) with ALX3 [1]; 7.54 upbm affinity estimate (log intensity, higher = more binding, comparable within an allelic series) with ALX3 [5]; 7.62 upbm affinity estimate (log intensity, higher = more binding, comparable within an allelic series) in the assay with ALX3 [9]; 7.69 upbm affinity estimate (log intensity, higher = more binding, comparable within an allelic series) with ALX3 [11]; 7.73 upbm affinity estimate (log intensity, higher = more binding, comparable within an allelic series) with ALX3 [3].

On to ATAAATGG, for which the binding signal in the assay with ALX3 [1] is 8.33 upbm affinity estimate (log intensity, higher = more binding, comparable within an allelic series); with ALX3 [5] it was 9.85 upbm affinity estimate (log intensity, higher = more binding, comparable within an allelic series).

AATATTAT: the binding signal was 8.61 upbm affinity estimate (log intensity, higher = more binding, comparable within an allelic series) in the assay with ALX3 [1]; 10.7 upbm affinity estimate (log intensity, higher = more binding, comparable within an allelic series) with PAX4 [2]; 8.71 upbm affinity estimate (log intensity, higher = more binding, comparable within an allelic series) with ALX3 [3].

Take CTCCAGCC: the binding signal with ALX3 [1] was 7.6 upbm affinity estimate (log intensity, higher = more binding, comparable within an allelic series); with ALX3 [5], 7.5 upbm affinity estimate (log intensity, higher = more binding, comparable within an allelic series); with ALX3 [9], 7.62 upbm affinity estimate (log intensity, higher = more binding, comparable within an allelic series); in the assay with ALX3 [11], 7.62 upbm affinity estimate (log intensity, higher = more binding, comparable within an allelic series); with ALX3 [3], 7.57 upbm affinity estimate (log intensity, higher = more binding, comparable within an allelic series).

Consider CGAAATCA, for which the binding signal is 8.09 upbm affinity estimate (log intensity, higher = more binding, comparable within an allelic series) with ALX3 [1]; 9.04 upbm affinity estimate (log intensity, higher = more binding, comparable within an allelic series) in the assay with ALX3 [5]; 7.77 upbm affinity estimate (log intensity, higher = more binding, comparable within an allelic series) in the assay with PROP1 [7]; 8.15 upbm affinity estimate (log intensity, higher = more binding, comparable within an allelic series) with ALX3 [3].

On to CGCTCCCC, for which the binding signal with ALX3 [1] is 7.64 upbm affinity estimate (log intensity, higher = more binding, comparable within an allelic series); with ALX3 [5], 7.58 upbm affinity estimate (log intensity, higher = more binding, comparable within an allelic series); in the assay with ALX3 [9] it was 7.75 upbm affinity estimate (log intensity, higher = more binding, comparable within an allelic series); in the assay with ALX3 [11], 7.7 upbm affinity estimate (log intensity, higher = more binding, comparable within an allelic series); with ALX3 [3], 7.67 upbm affinity estimate (log intensity, higher = more binding, comparable within an allelic series).

As for ATATTATA, the binding signal is 8.63 upbm affinity estimate (log intensity, higher = more binding, comparable within an allelic series) in the assay with ALX3 [1]; 10.7 upbm affinity estimate (log intensity, higher = more binding, comparable within an allelic series) with PAX4 [2]; 10.9 upbm affinity estimate (log intensity, higher = more binding, comparable within an allelic series) with PAX4 [13]; 8.69 upbm affinity estimate (log intensity, higher = more binding, comparable within an allelic series) in the assay with ALX3 [3].
